# Assay results taken from PubChem BioAssay (Tox21).
# Several values for one entry are separate records, joined by “and”; a condition that tells them apart may be missing. Equal entries are not always repeated. Records with an inconclusive call do not appear. Where a call stands in place of a potency, no number is given. Activity calls are given as the source filed them. Unless noted, calls come from the whole dose curve; as a rule, active = well fitted curve in the direction sought with a large enough effect in the repeat runs; inconclusive = weak or mixed curves; inactive = no such curve, though single readings can be large; an effect the other way counts as inactive or inconclusive.
# Columns and labels:
# [1] = qHTS assay to identify small molecule antagonists of the glucocorticoid receptor (GR) signaling pathway - cell viability counter screen (AID 720693); note: nearly all actives have a fitted effect of over 55% in size
# [2] = qHTS assay for identifying genotoxic compounds that show differential cytotoxicity against isogenic chicken DT40 cell lines with known DNA damage response pathways - wild type cell line (AID 743012); note: nearly all actives have a fitted effect of over 60% in size; note: potency is the fitted concentration of half-maximal effect
# Method in brief: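 Luminescent ATP viability signal (CellTiter-Glo, 30 min RT) recorded after wild type DT40 cells were incubated with compounds for 40 h at 37 C/5% CO2.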
# [3] = qHTS assay for identifying genotoxic compounds that show differential cytotoxicity against isogenic chicken DT40 cell lines with known DNA damage response pathways - Rev3 mutant cell line (AID 743014); note: nearly all actives have a fitted effect of over 55% in size; note: potency is the fitted concentration of half-maximal effect
# [4] = qHTS assay for identifying genotoxic compounds that show differential cytotoxicity against isogenic chicken DT40 cell lines with known DNA damage response pathways - Rad54/Ku70 mutant cell line (AID 743015); note: nearly all actives have a fitted effect of over 60% in size; note: potency is the fitted concentration of half-maximal effect
# [5] = qHTS assay to identify small molecule antagonists of the androgen receptor (AR) signaling pathway - cell viability counter screen (AID 743033; note: nearly all actives have a fitted effect of over 45% in size)
# [6] = target: Androgen receptor (Homo sapiens) (UniProt P10275); assay: qHTS assay to identify small molecule agonists of the androgen receptor (AR) signaling pathway (AID 743036; active = well fitted activation curve with a large enough effect in the signal ratio in the repeat runs, with a control signal flat, not every such curve was filed as active; the % refers to the signal ratio)
# Chain of Androgen receptor (Homo sapiens) (P10275 whole entry, looked up): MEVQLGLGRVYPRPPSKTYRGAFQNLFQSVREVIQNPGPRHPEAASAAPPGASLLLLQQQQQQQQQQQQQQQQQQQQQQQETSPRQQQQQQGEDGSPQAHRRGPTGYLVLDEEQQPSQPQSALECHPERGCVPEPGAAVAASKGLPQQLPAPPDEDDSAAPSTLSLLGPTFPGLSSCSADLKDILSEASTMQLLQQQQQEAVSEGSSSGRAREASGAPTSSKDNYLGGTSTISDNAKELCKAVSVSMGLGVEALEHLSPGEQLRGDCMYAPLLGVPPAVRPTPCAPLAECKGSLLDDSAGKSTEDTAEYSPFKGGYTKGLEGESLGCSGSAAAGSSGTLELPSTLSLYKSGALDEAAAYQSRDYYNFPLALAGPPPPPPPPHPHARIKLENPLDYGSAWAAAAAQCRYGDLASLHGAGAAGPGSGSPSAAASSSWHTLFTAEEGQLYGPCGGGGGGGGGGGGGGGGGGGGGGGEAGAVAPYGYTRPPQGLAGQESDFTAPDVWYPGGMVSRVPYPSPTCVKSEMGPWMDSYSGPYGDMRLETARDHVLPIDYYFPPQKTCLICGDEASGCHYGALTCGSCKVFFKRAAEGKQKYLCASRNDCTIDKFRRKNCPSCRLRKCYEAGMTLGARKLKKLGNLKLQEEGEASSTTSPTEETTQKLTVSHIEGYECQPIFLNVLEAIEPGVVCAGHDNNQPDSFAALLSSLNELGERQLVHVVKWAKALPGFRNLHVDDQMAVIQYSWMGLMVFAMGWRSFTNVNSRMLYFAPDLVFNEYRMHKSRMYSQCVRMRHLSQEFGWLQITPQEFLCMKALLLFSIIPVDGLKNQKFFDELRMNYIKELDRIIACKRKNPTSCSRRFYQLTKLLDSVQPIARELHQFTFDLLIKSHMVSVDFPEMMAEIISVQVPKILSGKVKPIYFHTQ
# Method in brief: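 Quantitative HTS of the Tox21 10K library in HEK293 cells bearing a stably integrated UAS-controlled beta-lactamase reporter. Compound exposure lasted 16 h at 37C. Reporter activity was detected by FRET substrate fluorescence after 2 h at room temperature.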
# [7] = target: Androgen receptor (Homo sapiens) (UniProt P10275); assay: qHTS assay to identify small molecule agonists of the androgen receptor (AR) signaling pathway using the MDA cell line (AID 743040; note: nearly all actives have a fitted effect of over 20% in size)
# Method in brief: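 Stable MMTV-luciferase reporter in MDA-kb2 cells; note the promoter carries GR as well as AR response elements. 16 h compound treatment, 37C, 0% CO2; ONE-Glo luminescence endpoint.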
# [8] = qHTS assay to identify small molecule antagonists of the androgen receptor (AR) signaling pathway using the MDA cell line - cell viability counter screen (AID 743041; note: nearly all actives have a fitted effect of over 45% in size)
# Method in brief: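 Using the breast carcinoma line MDA-kb2 AR-luc, test chemicals were co-incubated with R1881 for 16 h; CellTiter-Fluor reagent, added at 15.5 h, provided a fluorescence measure of live cells.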
# [9] = target: Androgen receptor (Homo sapiens) (UniProt P10275); assay: qHTS assay to identify small molecule antagonists of the androgen receptor (AR) signaling pathway using the MDA cell line (AID 743042; note: nearly all actives have a fitted effect of over 55% in size)
# Method in brief: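 Antagonist mode: compounds plus R1881 agonist added to MDA-kb2 AR-luc cells, incubated 16 h at 37C. Luciferase reporter luminescence quantified, with multiplexed CellTiter-Fluor readout for cell viability.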
# [10] = target: Androgen receptor (Homo sapiens) (UniProt P10275); assay: qHTS assay to identify small molecule antagonists of the androgen receptor (AR) signaling pathway (AID 743035; active = well fitted inhibition curve with a large enough effect in the signal ratio in the repeat runs, not every such curve was filed as active; the % refers to the signal ratio; note: potency is the fitted concentration of half-maximal effect)
# Method in brief: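 Quantitative HTS of the Tox21 10K library used HEK293 AR-UAS-bla cells stimulated with R1881 alongside compound for 16 h at 37C, followed by beta-lactamase FRET detection (LiveBLAzer B/G, 2 h, RT).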
Compound,Potency [1],Potency [2],Potency [3],Potency [4],Potency [5],outcome [6],Potency [7],Potency [8],Potency [9],Potency [10]
CCCCOC(O)CC (stereo not given),inactive,inactive,inactive,inactive,inactive,inactive,inactive,inactive,inactive,
CC(C)CCCCCCOC(=O)c1ccc(C(=O)OCCCCCCC(C)C)c(C(=O)OCCCCCCC(C)C)c1,inactive,inactive,inactive,inactive,,,,,,
CC(CN)CCCN (stereo not given),inactive,inactive,inactive,inactive,inactive,,,inactive,,
O=C(C(=O)c1ccc(Br)cc1)c1ccc(Br)cc1,inactive,inactive,inactive,inactive,inactive,inactive,inactive,inactive,inactive,inactive
S=C(S)NCCNC(=S)S,inactive,inactive,inactive,inactive,inactive,,,,,
CC(=O)SCc1ccco1,inactive,inactive,inactive,inactive,inactive,inactive,inactive,,inactive,inactive
N[C@H]1C(O)O[C@H](CO)[C@H](O)[C@@H]1O (stereo not given in full),inactive,inactive,inactive,inactive,inactive,inactive,inactive,inactive,inactive,inactive
COCCOCCOCCOCCOC,inactive,inactive,inactive,inactive,inactive,,inactive,inactive,inactive,inactive
COc1ccc(C(C)=O)cc1,inactive,inactive,inactive,inactive,inactive,inactive,inactive,inactive,inactive,inactive
CCCC[C@H]1CN(CC2CCOCC2)C(=O)OC12CCN(C1(C)CCN(C(=O)c3c(C)ncnc3C)CC1)CC2,inactive,inactive,inactive,inactive,inactive,,,,,
CC(C)c1cccc(C(C)C)c1NC(=O)NS(=O)(=O)c1cc(C(C)(C)O)co1,inactive,inactive,inactive,inactive,inactive,,,inactive,,
Cl/C(=C\n1cncn1)c1ccc(Cl)cc1Cl,inactive,inactive,inactive,inactive,inactive,,,,,
C=C(C)C(=O)OC(C)C,inactive,inactive,inactive,inactive,inactive,inactive,inactive,inactive,inactive,inactive
O=S1(=O)c2cccc3cccc(c23)N1CCCN1CCN(c2ccc(F)cc2)CC1,inactive,18.8 µM (active),23.7 µM (active),23.7 µM (active),inactive,,,,,
CCCCCCCCC(CO)CCCCCC (stereo not given),inactive,inactive,inactive,inactive,inactive,,,inactive,,
Cc1c(Cn2ccnc2)c2ccccc2n1CCC(=O)O,inactive,inactive,inactive,inactive,,,,,,
CCC(C)N(C)C(=O)c1cc2ccccc2c(-c2ccccc2Cl)n1 (stereo not given),inactive,15.7 µM (active),14 µM (active),14 µM (active),inactive,inactive,inactive,inactive,,28.2 µM (active)
O=[N+]([O-])c1cccc(Cl)c1Cl,inactive,inactive,inactive,inactive,inactive,,,,,
CC(C)c1ccccc1C(C)C,inactive,inactive,inactive,,,,,,,
CC(C)CC=O,inactive,inactive,inactive,inactive,inactive,,,inactive,,
Cn1c(=O)c2c(ncn2CC(O)CO)n(C)c1=O (stereo not given),inactive,inactive,inactive,inactive,inactive,,,,,
NC(=S)N/N=C/c1cccnc1,inactive,inactive,inactive,inactive,inactive,inactive,inactive,inactive,inactive,inactive
CN1CCC(OC(c2ccccc2)c2ccccc2)CC1,inactive,11.4 µM (active),12.7 µM (active),11.4 µM (active),inactive,,,inactive,,

Compound,Potency [1],Potency [2],Potency [3],Potency [4],Potency [5],outcome [6],Potency [7],Potency [8],Potency [9],Potency [10]
CCOC(=O)CC(C)C,inactive,inactive,inactive,inactive,inactive,,,inactive,,
CC(=O)/C(C)=C/C1C(C)=CCCC1(C)C (stereo not given),inactive,inactive,inactive,inactive,inactive,,,,,
O=C(O)COC(=O)Cc1ccccc1Nc1c(Cl)cccc1Cl,inactive,inactive,inactive,inactive,inactive,inactive,inactive,inactive,inactive,inactive
O=C(NN1CCCC1)NS(=O)(=O)c1ccc(Cl)cc1,inactive,inactive,inactive,inactive,inactive,,,inactive,,
N#CCc1cccc(C(F)(F)F)c1,inactive,inactive,inactive,inactive,inactive,,,inactive,,
Cc1cccc(C(C)(C)C)c1O,inactive,inactive,inactive,inactive,inactive,,,inactive,,
CCCCCCOC(=O)CCC,inactive,inactive,inactive,inactive,inactive,,,inactive,,
CN(C)CC/C=C1\c2ccccc2COc2ccccc21,inactive,29.8 µM (active),26.6 µM (active),29.8 µM (active),,inactive,inactive,inactive,inactive,
CC(C(=O)O)c1ccc(C(=O)c2ccccc2)s1 (stereo not given),inactive,inactive,inactive,inactive,,,inactive,inactive,inactive,inactive
Cc1ccc(C(C)c2ccc(C)c(C)c2)cc1C,inactive,inactive,inactive,inactive,inactive,,,inactive,,
CCCCCCCCCCCCCCC1CO1 (stereo not given),inactive,inactive,inactive,inactive,inactive,,,inactive,,
O=C(O)Cc1sc(-c2ccccc2)nc1-c1ccc(Cl)cc1,inactive,inactive,inactive,inactive,,,inactive,inactive,inactive,inactive
CCCCOc1cc(C(=O)OCCN(CC)CC)ccc1N,inactive,10.1 µM (active),2.54 µM (active),8.04 µM (active),inactive,,,inactive,,
C=Cc1c(C)c2cc3[nH]c(cc4nc(cc5nc(cc1[nH]2)C(C)=C5CCC(=O)O)C(CCC(=O)O)=C4C)c(C)c3C=C,inactive,inactive,inactive,inactive,inactive,,,inactive,,
Nc1nc(N)c2nc(CNc3ccc(C(=O)N[C@@H](CCC(=O)O)C(=O)O)cc3)cnc2n1,inactive,11.9 µM (active),13.3 µM (active),23.7 µM (active) and 1.4 nM (active),inactive,,,inactive,,
CCCCCCCCN(C)C,inactive,inactive,inactive,inactive,inactive,,,inactive,,
CCOC(=S)SSC(=S)OCC,inactive,inactive,inactive,inactive,inactive,,,inactive,,
O=C(NS(=O)(=O)/C=C/c1cccs1)c1ccc(F)cc1Br,inactive,inactive,inactive,inactive,,inactive,inactive,inactive,inactive,
ClC(Cl)(Cl)c1ccc(C(Cl)(Cl)Cl)cc1,inactive,inactive,inactive,inactive,inactive,,,inactive,,
Nc1nc(N)c(-c2ccccc2)s1,inactive,inactive,inactive,inactive,inactive,,,inactive,,
N#CCCNCCC#N,inactive,inactive,inactive,inactive,inactive,,,inactive,,
O=c1c2ccccc2nnn1CCl,inactive,inactive,inactive,inactive,inactive,,,inactive,,
O=C(O)C(c1ccc(Cl)cc1)c1ccc(Cl)cc1,inactive,inactive,inactive,inactive,inactive,,,inactive,,

Compound,Potency [1],Potency [2],Potency [3],Potency [4],Potency [5],outcome [6],Potency [7],Potency [8],Potency [9],Potency [10]
CC(=O)c1ccc2c(c1)[C@H](NC(=O)c1ccc(F)cc1)[C@@H](O)C(C)(C)O2,inactive,inactive,inactive,inactive,inactive,,,inactive,,
CCN(CC)C(C)=O,inactive,inactive,inactive,inactive,inactive,,,inactive,,
Cc1cccc(Oc2ccccc2)c1,inactive,inactive,inactive,inactive,inactive,,,inactive,,
CN1CCN(C2=Nc3ccccc3Sc3ccc(Cl)cc32)CC1,inactive,8.41 µM (active),6.68 µM (active),10.6 µM (active),,,inactive,inactive,inactive,
O=C1CCCCCO1,inactive,inactive,inactive,inactive,inactive,,,inactive,,
COC(=O)C(C)=O,inactive,inactive,inactive,inactive,inactive,,,inactive,,
CCCCCCCCCCCCCCCC(=O)OC/C=C(C)/C=C/C=C(C)/C=C/C1=C(C)CCCC1(C)C,inactive,inactive,inactive,inactive,inactive,,,inactive,,
C1CCC2OC2C1 (stereo not given),inactive,inactive,inactive,inactive,,inactive,inactive,inactive,inactive,inactive
NCCCN(CCO)CCO,inactive,inactive,inactive,inactive,,inactive,inactive,inactive,inactive,
CC(=O)c1c(C)c([N+](=O)[O-])c(C(C)(C)C)c([N+](=O)[O-])c1C,inactive,inactive,inactive,inactive,inactive,,,inactive,,
CCCCCCCCCCCCCCCCCBr,inactive,inactive,inactive,inactive,inactive,,,inactive,,
NCc1ccccc1,inactive,inactive,inactive,inactive,inactive,,,inactive,,
CN1CCC[C@@H]1c1cccnc1,inactive,inactive,inactive,inactive,inactive,,,inactive,,
C=C(C)C(=O)OCCN(C)C,inactive,inactive,inactive,inactive,inactive,,,inactive,,
C=CC(C)(CCC=C(C)C)OC(=O)c1ccccc1 (stereo not given),inactive,inactive,24.3 µM (active),27.3 µM (active),inactive,,,inactive,,
Cc1ccccn1,inactive,inactive,inactive,inactive,inactive,,,inactive,,
CC(=O)NCCCS(=O)(=O)O,inactive,inactive,inactive,inactive,inactive,,,inactive,,
CCCCCCCCCCCCC(=O)O,inactive,inactive,inactive,inactive,inactive,,,inactive,,
CC1CCc2cc(F)cc3c(=O)c(C(=O)O)cn1c23 (stereo not given),inactive,inactive,inactive,inactive,,,,inactive,,
COCCO,inactive,inactive,inactive,inactive,,,,inactive,,
CN1CCN(C2=Nc3cc(Cl)ccc3Nc3ccccc32)CC1,inactive,21.1 µM (active),26.6 µM (active),,inactive,,,inactive,,
